According to PubChem BioAssay (NCI):
About 79,000 compounds went through this panel and 15% of them were active in at least one assay; those are over-represented in the sample as a whole. Activity calls are given as the source filed them. No stated cut-off is given here; in the data, active means growth inhibition above about 70%; inactive means the rest.

Experiment: NCI Yeast Anticancer Drug Screen. Data for the mec2-1 strain (AID 157)
Details: S. cerevisiae mec2-1 strain, at 50.0 µM, active compounds read high
In short: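 Readout is yeast growth inhibition, normalised to vehicle-treated controls, in the mec2-1 strain exposed to compound.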

Structure (SMILES)	growth inhibition
O=P(Oc1ccccc1)(Oc1ccccc1)C(O)c1ccccc1 (stereo not given)	3.55% (inactive)
CNC(=O)C(Cl)Cl	4.85% (inactive)
CCOC(=O)CC(Br)C(=O)CBr (stereo not given)	11% (inactive)
CC(C)C1NC(C(C)C)N2C(C(C)C)N12 (stereo not given)	-17.2% (inactive)
O=[C-]C(F)(F)F.[C-]#[O+].[C-]#[O+].[C-]#[O+].[Mo].[c-]1[c-][c-][cH-][c-]1	13.3% (inactive)
COc1ccc2ccc([Se]c3ccc4ccc(OC)cc4c3)cc2c1	-22.4% (inactive)
Nc1cccc2c1Cc1cc([N+](=O)[O-])ccc1-2	-37.2% (inactive)
CN(C)CCNC(=O)c1ccc(N(CCCl)CCCl)c([N+](=O)[O-])c1[N+](=O)[O-]	20.4% (inactive)
O=S(=O)(O)C(Br)(Br)Br	5.3% (inactive)
FC(F)(F)C(OP(OC(C(F)(F)F)C(F)(F)F)OC(C(F)(F)F)C(F)(F)F)C(F)(F)F	8.95% (inactive)
CCCCCCCCCCCCCCCC(=O)[O][Hg][c]1ccccc1	96.7% (active)
O=[N+]([O-])c1ccc(OCc2ccc(S(=O)(=O)F)cc2Cl)c(Cl)c1	-2.95% (inactive)
Oc1ccc(Nc2ncnc3nc[nH]c23)cc1CN(CCCl)CCCl	-5.8% (inactive)
CCOC(=O)C[S][Sn]([Cl])([Cl])[S]CC(=O)OCC	-1.15% (inactive)
CCCn1cc2c3c(cccc31)[C@H]1C[C@@H](C)CN(C)[C@@H]1C2	45.4% (inactive)
CC(C)c1cccc(C(C)C)c1NC(=O)/C(CC(=O)CC(c1ccccc1)c1c(O)c2ccccc2oc1=O)=N/O (stereo not given)	4.85% (inactive)
O=C(Nc1ccc(S(=O)(=O)F)cc1)/C(=C\c1ccc([N+](=O)[O-])cc1)c1cccc(Cl)c1	4.3% (inactive)
O=C(Nc1c(O)[nH]c(=S)[nH]c1=O)c1ccco1	-4.8% (inactive)
Cc1cc(S(=O)(=O)F)ccc1NC(=O)NCc1ccc([N+](=O)[O-])cc1	15.7% (inactive)
N#CC[CH2][Sn]([I])([c]1ccccc1)[c]1ccccc1	98.8% (active)

Structure (SMILES)	growth inhibition
CCOP(=O)(O)OCC.[Y]	7.3% (inactive)
C1CCN2CC3CONC3C2C1 (stereo not given)	-7.5% (inactive)
CCOP(=O)(OCC)/C(C#N)=C/C=C/c1ccco1	-21.3% (inactive)
CCOP(=S)(OCC)S/C(C(=O)NC)=C(/C)O	22.9% (inactive)
O=C1NN2CCCN=C2c2cnccc21	4.5% (inactive)
COc1cc(O)c2c(O)c3c(=O)cc(C)oc3cc2c1	-6.2% (inactive)
COC1C(O)CC(OC2CC(Oc3cc4cc5c(c(O)c4c(O)c3C)C(=O)[C@@H](OC3CC(OC4CC(OC6CC(C)(O)C(OC(C)=O)C(C)O6)C(O)C(C)O4)C(O)C(C)O3)[C@H]([C@H](OC)C(=O)[C@@H](O)[C@@H](C)O)C5)OC(C)C2OC(C)=O)OC1C (stereo not given in full)	24.9% (inactive)
Cc1cccc2c1[se]c1ccccc12	-3.85% (inactive)
O=N[O-].[Co].[NH-]CC[NH-].[NH-]CC[NH-].[NH2-]	7.5% (inactive)
CN1C(=O)c2ccccc2NC(=O)C12O[C@@H]2c1ccccc1 (stereo not given in full)	-19.7% (inactive)
CCC(C)(C)C(=O)Nc1cccc(OC(=O)NC)c1	-9.1% (inactive)
CCNc1ccc([N+](=O)[O-])cc1[N+](=O)[O-]	16.9% (inactive)
COc1cc(N=Nc2ccc([N+](=O)[O-])cc2)c([OH+]C)cc1[N+]#N.COc1cc(N=Nc2ccc([N+](=O)[O-])cc2)c([OH+]C)cc1[N+]#N.[Cl][Zn][Cl]	-1.05% (inactive)
O=C(Nc1cc(Cl)c(Cl)cc1Cl)C(=O)C1C(=O)NC(=S)NC1=O	-8.2% (inactive)
COS(=O)(=O)c1ccc(C)cc1	-1.85% (inactive)
COc1ccc(C(CC(=O)O)CC(=O)N(CCCl)CCCl)cc1C (stereo not given)	25.6% (inactive)
CC(C)(C)N1OC1c1cccc(Cl)c1 (stereo not given)	29.4% (inactive)
CCCCCCCCCCC(O)[C@H]1CCC(C2CC[C@H]([C@H](O)CCCCCCCCCCC(O)CC3=CC(C)OC3=O)O2)O1 (stereo not given in full)	-5.15% (inactive)
Nc1ccc(CCc2ccc(S(=O)(=O)F)cc2)cc1	95.9% (active)
O=[N+]([O-])c1cccc([As](=O)(O)c2ccc(O)c([N+](=O)[O-])c2)c1	10.2% (inactive)
